Bioassay records deposited in PubChem BioAssay by National Center for Advancing Translational Sciences (NCATS).
HCMV antiviral: blocks human cytomegalovirus replication; HFF cells, HCMV-luciferase reporter, 72 h; active compounds read low; activity change, negative = inhibition, % at 57.5 µM; 410,000 compounds, 4.5% hits; in the data active = activity change below about -60%; inconclusive = no clear call, values can overlap the other calls; inactive = above about -39%
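Human foreskin fibroblasts infected with luciferase-reporter HCMV at MOI 1 PFU/cell, compounds at two doses. Luciferase measured 72 h post infection; normalized to buffer-only basal and Salinomycin (10uM) controls.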
Pf growth 48h: inhibits P. falciparum growth in the first generation, 48 h; P. falciparum luciferase growth in erythrocytes, 48 h; Potency, µM (doses to about 28.7 µM), most hits filed as inhibitors; 310,000 compounds, 5.9% hits
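Erythrocytes infected with P. falciparum carrying an integrated firefly luciferase reporter (2% hematocrit, 0.1% parasitemia final) were exposed to compounds in RPMI 1640 with 0.5% Albumax at 37 C, 5% CO2. Growth inhibition was scored as reduced luminescence.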
Shiga inhibitor: Shiga toxin inhibition | Vero cells, Shiga toxin protein synthesis inhibition reporter | inhibition, % at 38.7 µM | 290,000 compounds, 9.2% hits | AID 2315; in the data active = inhibition mostly above about 28%, no sharp cut-off; inactive = mostly below about 43%
HCV inh: HCV inhibition; Potency, µM (series often up to 41.8 µM), usual class: inhibitors; Huh7.5.1 HCVcc-Cre infection, luciferase reporter, 44 h; 340,000 compounds, 3.4% hits
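Infectious HCVcc-Cre (~0.5 moi) was added to cells just after compound, with cells seeded 4 h earlier at 1,000 per well. Luciferase activity after 44 h culture reported infection; substrate was incubated 15 min at room temperature before reading.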
Pf growth 96h: P. falciparum growth inhibition at 96 hours; P. falciparum luciferase reporter growth, 96 h; Potency, µM (titrated, usually from 28.7 µM), usual class: inhibitors; 320,000 compounds, 6.9% hits; AID 504834
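Erythrocytes infected with luciferase-expressing P. falciparum were dispensed at 2% hematocrit and 0.05% parasitemia (final), then incubated with compounds 96 hours at 37 C in 5% CO2. Luminescence after detection reagent addition reported growth.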
Cycloheximide cs: counter-screen for Shiga toxin inhibitors: cycloheximide protein synthesis inhibition. AID 2314. 300,000 compounds, 12% hits. cell reporter, cycloheximide protein synthesis inhibition counterscreen. max response, %; in the data active = max response mostly above about 13%, no sharp cut-off; inactive = mostly below about 14%; note: read at 38.3 µM for the half of the compounds with a filed dose
Numbers stand for hits; - = inactive; ? = inconclusive; . = no result given; ! = a repeat was not active; [ ] = dose if it differs, or a comment. The list is not random: actives were taken first. Their share in the collection is about 21%. Unless noted, calls come from the whole dose curve; as a rule, active = well fitted inhibition curve with a large enough effect; inconclusive = small, poorly fitted or top-dose-only effect, or another doubt; inactive = no such curve, though single readings can be large or run the other way.

SMILES | HCMV antiviral | Pf growth 48h | Shiga inhibitor | HCV inh | Pf growth 96h | Cycloheximide cs
O=C(NC1CCCCC1)c1ccc(CS(=O)(=O)Cc2ccccc2F)o1 | - | - | 68 | - | ? | 20
Brc1ccc(-c2ccc(CNCc3ccccn3)o2)cc1 | ? | - | - | - | ? | 25.8
CCn1c(=NC(=O)c2ccc(S(=O)(=O)N3CCOCC3)cc2)sc2cccc(OC)c21 | - | ? | - | 10µM | ? | -
Cc1ccc(S(=O)(=O)NCCC(=O)NCC(c2cccs2)N2CCOCC2)cc1 (stereo not drawn) | - | - | . | -[8.37 µM] | - | .
COCc1ccc(CN2CCCC(CO)(Cc3ccccc3)C2)o1 (stereo not drawn) | - | - | - | - | ? | -
NC(=O)C1CCN(c2nc(-c3ccccc3F)cs2)CC1 | - | ? | . | . | ? | .
Cn1c(=O)c2c(nc(NCCc3ccccc3)n2CC(=O)NCCc2ccccc2)n(C)c1=O | - | - | - | - | 13µM | -
COc1ccc(-c2noc(N3CCC(C(=O)Nc4ccc(F)cc4)CC3)n2)cc1 | - | - | - | - | - | -
Cc1[nH]nc(Sc2ccccn2)c1[N+](=O)[O-] | - | - | 44 | - | - | -
Cc1c(CN(C)C(=O)c2sc3cc(Cl)ccc3c2Cl)cnn1C | -84.1 | ? | - | 22.4µM | - | -
COc1ccc(S(=O)(=O)NC2CC(=O)N(c3cccc(F)c3)C2)cc1OC (stereo not drawn) | - | - | . | - | - | .
O=C(CNC(=O)c1ccc([N+](=O)[O-])cc1)N/N=C/c1c[nH]c2ccccc12 | ? | - | - | . | - | -
CCC(=C(c1ccc(OC)cc1)c1ccc(OC)cc1)c1cn(CC(O)CN2CCN(C)CC2)c2ccccc12 (stereo not drawn) | - | 9.28µM | - | 11.2µM | . | -
CCOC(=O)c1c(NC(=O)CSc2nnnn2-c2ccc3c(c2)OCCO3)sc(C)c1C | - | - | - | ? | - | -
COc1ccccc1-c1nnc2sc(COc3ccc(Cl)cc3)nn12 | - | ? | - | ? | ? | -
O=C(CCOc1ccccc1F)N1CCN(c2ccccc2O)CC1 | - | - | 70 | ? | - | 31
CCCC(=O)NC(=S)Nc1cccc(Cl)c1N1CCCCC1 | - | 7.4µM | - | ? | 8.3µM | -
Cc1ccc(N(CCCCN2C(=O)c3ccccc3C2=O)C(=O)c2ccc(Cl)s2)cc1 | -62.5 | - | - | ? | - | -
COc1ccc(OC)c(/C=C/C(=O)OCC(=O)c2c(N)n(C)c(=O)n(C)c2=O)c1 | - | - | - | - | - | -
O=C(N/N=C/c1ccc2cccnc2c1)c1ccco1 | - | - | 72 | - | - | -
Cc1cccc(C(=O)O/N=C/c2c(Cl)n(C)c3ccccc23)c1 | - | - | - | - | - | -
CCOc1ccc(Nc2nc(N)nc(CSC(=S)N3CCN(c4ccccc4)CC3)n2)cc1 | - | 12µM | - | ? | 13µM | -
Cc1ccccc1-c1noc(-c2ccc(N3CCCC3)c([N+](=O)[O-])c2)n1 | -69.3 | . | . | . | . | .
Cc1ccc(-c2nc(CN(C)C3CCOC3)c(C)o2)s1 (stereo not drawn) | - | - | - | - | - | 25
COc1ccc(NC(=O)/C(C#N)=C\c2ccc(N3CCOCC3)o2)cc1 | - | - | - | ? | - | 23.8
SMILES | HCMV antiviral | Pf growth 48h | Shiga inhibitor | HCV inh | Pf growth 96h | Cycloheximide cs
O=c1oc2ccccc2c(Nc2cc3ccccc3cc2O)c1[N+](=O)[O-] | - | - | 111.5 | - | - | 53.4
CC(=O)Nc1ccc(NC(=O)CN2CCN(c3ccccn3)CC2)cc1 | - | - | - | - | - | -
CCN(CC)S(=O)(=O)c1ccc(N2CCOCC2)c(NC(=O)Cc2ccc(Cl)cc2)c1 | ? | 12µM | - | ? | 12µM | -
COc1cc(C)ccc1OCc1cc(C(=O)NC(C)Cn2cncn2)no1 (stereo not drawn) | - | - | 81 | - | ? | 65
COc1ccc(OC)c(Nc2ncc3c(n2)CCN(Cc2cc(OC)c(OC)c(OC)c2)C3)c1 | - | . | . | . | . | .
COc1ccc(S(=O)(=O)N2CCOCC2)cc1NC(=O)c1cccc2c(=O)c(C)c(-c3ccccc3)oc12 | - | 5.2µM | - | ? | 2.1µM | -
CC(C)C[C@@H]1NC(=O)[C@@H]2CSCCS(=O)(=O)N2C1=O | - | . | . | . | . | .
CCCCOc1ccc(C2(C)NC(=O)NC2=O)cc1 (stereo not drawn) | - | - | - | - | - | -
O=C(Cc1ccc(O)cc1)NC1CCCCCC1 | - | - | 69 | - | - | 42
Cc1c([N+](=O)[O-])c2ccc(O)cc2n1-c1ccccc1 | -67.7 | - | - | ? | ? | -
Cn1c(=O)oc2cc(S(=O)(=O)N3CCC(C(=O)N4CCN(c5ccc(F)cc5)CC4)CC3)ccc21 | -61 | ? | - | - | - | -
CCOC(=O)/C=C1\Nc2ccccc2OC1=O | ? | ? | - | ? | ? | 21
Cc1ccc(NC(=O)CN(C)C(=O)c2sc3cc(Cl)ccc3c2Cl)cc1 | - | - | . | -[8.37 µM] | - | .
O=C1CNC(=S)N1C1CCCCCC1 | - | - | - | - | - | -
CCOC(=O)c1nn(-c2ccc3c(c2)OCCO3)cc1O | - | - | 84.2 | - | - | 39.5
O=C1NC(c2ccccc2)(C(F)(F)F)C(=O)N1Cc1cccnc1 (stereo not drawn) | - | - | 96 | - | ? | 47
CCOC(=O)c1ccc(NC(=O)COCc2cc(-c3ccc4c(c3)OCO4)on2)cc1 | - | . | . | . | . | .
O=C(c1cnc(-c2ccccc2)s1)c1ccc(Cl)cc1Cl | - | ? | - | - | - | -
CC1CCN(C(=O)c2ncn3c2C(=O)N[C@H](C)C3)CC1 | - | . | . | . | . | .
CCNc1ccc(Br)cc(C(=O)/C=C/c2ccc(Cl)cc2)c1=O | . | - | - | ? | ? | -
COc1ccc(CNC(=O)C2CCCN(c3nnc(C)c4c(C)n(-c5ccc(C)cc5)nc34)C2)cc1 (stereo not drawn) | - | . | . | . | . | .
COCCCN1CCc2nc(SCC(=O)Nc3ccc(C)c(Cl)c3)[nH]c(=O)c2C1 | - | . | . | . | . | .
COc1ccc(C(=O)CN2C(=O)C(C)(C)Oc3ccc(C(=O)N4CCCCCC4)cc32)cc1 | - | . | - | - | 9.28µM | -
O=C(CSc1nc2ccccc2n1Cc1cccc(F)c1)NCc1ccccc1 | - | . | . | . | . | .
CC(C)Oc1ccc(Br)cc1C(=O)N/N=C/c1c[nH]c2ccccc12 | - | ? | - | 10µM | - | -
CCOc1ccccc1-c1nc(-c2ccc(NC(=O)Cc3ccccc3OC)cc2)no1 | - | 13µM | - | ? | 3.7µM | -
Cc1cc(=O)[nH]n(CCO)c1=O | - | - | - | - | - | -
CC(=O)N[C@@H](Cc1ccc(O)cc1)C(=O)O | . | - | - | . | ? | -
COC(=O)C1=C(CCc2ccccc2)NC(=O)NC1c1ccc(Cl)cc1 (stereo not drawn) | - | . | . | - | . | .
CCN(C(=O)c1ccccc1F)c1nc(-c2ccc(OC)cc2)cs1 | - | - | 51 | ? | - | 44
